Consider 17 compounds from PubChem BioAssay (NCATS).

Molecules are shown by their SMILES. Values without a mark were called inactive. Inconclusive results are not listed. Active and inactive are the calls of the source. Calls follow the shape of the dose curve; as a rule, active = well fitted curve in the direction sought with a large enough effect; inconclusive = small, poorly fitted or top-dose-only effect, or another doubt; inactive = no such curve, though single readings can be large; an effect the other way counts as inactive or inconclusive. Non-standard residues stand in square brackets, D forms with d. Residues, ends and D or L forms follow the SMILES beside them. *: point of attachment. Nva = CCC[C@H](N)C(=O)O; Cbz = O=C(OCc1ccccc1)*

For test [1], the target named is Glutathione peroxidase 1 (Homo sapiens) (UniProt P07203). Briefly: Primary qHTS Assay for Inhibitors of Recombinant Selenoprotein Glutathione Peroxidase 1 (GPX1) (AID 1845191). Also: nearly all actives have a fitted effect of over 65% in size. The procedure, abridged:
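GR-coupled readout: NADPH consumption tracked by fluorescence, ex 340/em 450 nm, at t=0 and after 15 min at RT. Final mix 10 nM GPX1, 1 mM GSH, 0.5 mM CHP, 0.5 mM NADPH, 100 nM GR, 0.01% BSA, following 30 min enzyme–compound preincubation.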

Test [2] has as its target Phospholipid hydroperoxide glutathione peroxidase GPX4 (Homo sapiens) (UniProt P36969). Briefly: Primary qHTS Assay for Inhibitors of Recombinant Selenoprotein Glutathione Peroxidase 4 (GPX4) (AID 1845192). Also: nearly all actives have a fitted effect of over 65% in size. Also: potency is read from the fitted curve at half-maximal effect. As to activity change, negative = inhibition: series mostly up to about 50 µM; % is scaled to controls: 0 for no effect and ±100 for the full control effect. The essentials: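 Steps: GPX4 plus compound, 30 min RT; add GR/GSH/NADPH master mix; start with cumene hydroperoxide; read 340/450 nm fluorescence at 0 and 15 min. Finals were 200 nM GPX4, 1 mM GSH, 0.5 mM CHP, 0.5 mM NADPH, 100 nM GR.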

Test [3] can be described thus: Quantitative High-Throughput drug screen in 47 multiple myeloma cell lines against the NCATS MIPE library collection: FR4_PLB cell viability assay (AID 1918924; also: nearly all actives have a fitted effect of over 35% in size; also: potency is read from the fitted curve at half-maximal effect). The essentials: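 Steps: seed 500 cells per well; pin-transfer MIPE 4.0 library; incubate 48 h at 37C, 5% CO2, humidified; add CellTiter-Glo, 5 min room temperature; read luminescence.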
Test [4] in a line: Quantitative High-Throughput drug screen in 47 multiple myeloma cell lines against the NCATS MIPE library collection: Delta47_JCRB cell viability assay (AID 1918925; also: nearly all actives have a fitted effect of over 45% in size; also: potency is read from the fitted curve at half-maximal effect). The procedure, abridged: (§1)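 qHTS of the MIPE 4.0 collection: 500 myeloma cells/well, 48 h drug exposure at 37C in 5% CO2, then CellTiter-Glo for 5 min at room temperature before luminescence reading.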
Test [5] is described as follows: Quantitative High-Throughput drug screen in 47 multiple myeloma cell lines against the NCATS MIPE library collection: EJM_DSMZ cell viability assay (AID 1918926; also: nearly all actives have a fitted effect of over 30% in size; also: potency is read from the fitted curve at half-maximal effect). The essentials:
as §1

A short description of test [6]: Quantitative High-Throughput drug screen in 47 multiple myeloma cell lines against the NCATS MIPE library collection: AMO1_DSMZ cell viability assay (AID 1918927; also: nearly all actives have a fitted effect of over 30% in size; also: potency is read from the fitted curve at half-maximal effect). The essentials:
as §1

Test [7] is described as follows: Quantitative High-Throughput drug screen in 47 multiple myeloma cell lines against the NCATS MIPE library collection: ARP1_JJKsccF8 cell viability assay (AID 1918928; also: nearly all actives have a fitted effect of over 40% in size; also: potency is read from the fitted curve at half-maximal effect). The procedure, abridged:
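Viability screen: myeloma cells (500/well) incubated 48 h at 37 °C, humidified 5% CO2, with pinned library compounds; CellTiter-Glo added, luminescence read; DMSO wells set 100%, medium-only wells 0%.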

Test [8] in a line: Quantitative High-Throughput drug screen in 47 multiple myeloma cell lines against the NCATS MIPE library collection: ARD_JJKsccE7 cell viability assay (AID 1918929; also: potency is read from the fitted curve at half-maximal effect;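 as to viability: 100% = DMSO-only wells and 0% = media-only wells without cells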). The procedure, abridged:
as §1

For test [9], the target named is Luciferin 4-monooxygenase (Photinus pyralis) (UniProt P08659). Description: Primary firefly luciferase (FLuc) qHTS assay for identification of artifact compounds. (AID 1845220). Also: nearly all actives have a fitted effect of over 60% in size.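 As to activity change, negative = inhibition: series mostly up to about 54 µM; plate controls were DMSO vehicle for no effect and no enzyme for full effect.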 The procedure, abridged: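 Enzymatic FLuc inhibition assay: compounds pre-exposed to luciferin/ATP (10 uM each) for 15 min, then purified P. pyralis enzyme at 10 nM added. Read-out: luminescence at 5 min.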
In general terms: Quantitative high-throughput screening tests each substance at several concentrations.

Test [10] can be described thus: Primary fluorescence-based thiol-reactive (MSTI) qHTS assay for identification of artifact compounds. (AID 1845221).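 Also: series mostly up to about 54 µM; thiol-reactive compounds lower the probe fluorescence signal; nearly all actives have a fitted effect of over 65% in size.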 The essentials:
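One-hour, room-temperature, dark incubation of compound with 4 uM MSTI in PBS (pH 7.4, 2% DMSO) precedes a fluorescence read at 525 nm excitation, 598 nm emission; Hill-equation fitting yields concentration-response values.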

Test [11] relates to Nanoluciferase (engineered Oplophorus gracilirostris luciferase). Briefly: Primary Nanoluciferase (NLuc) qHTS assay for identification of artifact compounds. (AID 1845222).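 Also: NLuc secreted into diluted conditioned medium of S16 cells; series mostly up to about 54 µM; 0% = DMSO and -100% = no enzyme.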 The essentials:
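S16 cell supernatant NLuc, 1:55; cpds qHTS; 15 min RT dark; Nano-Glo substrate 1:100, 5 min; luminescence; Hill fit of % inhibition.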

Test [12] in a line: Primary redox qHTS assay for identification of artifact compounds. (AID 1845223). The essentials: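 Redox-cycling detection via DTT (250 uM final) oxidation coupled to Amplex Red (25 uM)/HRP (250 mU/mL) in HBSS. 15 min preincubation plus 30 min after DTT, room temperature. Ex/Em 525/598 nm; 4-parameter Hill fit against DMSO and 10 uM DA3003.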

Glutathione peroxidase 1 (Homo sapiens), sequence (P07203 whole entry, looked up): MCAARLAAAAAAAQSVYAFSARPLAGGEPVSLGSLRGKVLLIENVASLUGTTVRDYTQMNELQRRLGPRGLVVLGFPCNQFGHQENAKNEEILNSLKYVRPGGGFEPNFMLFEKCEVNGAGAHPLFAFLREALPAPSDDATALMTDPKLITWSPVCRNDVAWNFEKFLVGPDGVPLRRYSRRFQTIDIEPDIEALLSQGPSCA
Phospholipid hydroperoxide glutathione peroxidase GPX4 (Homo sapiens), sequence (P36969 whole entry, looked up): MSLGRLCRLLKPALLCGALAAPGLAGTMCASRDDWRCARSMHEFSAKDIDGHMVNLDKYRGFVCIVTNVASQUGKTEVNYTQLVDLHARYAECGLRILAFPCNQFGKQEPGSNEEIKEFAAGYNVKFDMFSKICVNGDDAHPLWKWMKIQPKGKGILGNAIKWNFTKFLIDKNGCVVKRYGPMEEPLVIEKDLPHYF

Consider `NC[C@H]1O[C@H](O[C@H]2[C@@H](O)[C@@H](O[C@H]3O[C@H](CO)[C@@H](O)[C@H](N)[C@@H]3O)[C@H](N)C[C@@H]2N)[C@H](N)C[C@H]1O`, for which the outcome in test [1] is “inactive [at 9.52 µM]”. The activity change, negative = inhibition in [2] was -9.51% [at 9.73 µM]. Also, the Potency entry in test [3], in test [4], in test [5], in test [6], in test [7] and in test [8] was “inactive” throughout.
With `NC(=O)N1CCC(CC(=O)N2CCC([C@H]3c4ncc(Br)cc4CCc4cc(Cl)cc(Br)c43)CC2)CC1`, the Potency result in [1] and in [2] was “inactive” each time. Besides, the Potency in test [3] is 20.9 µM (active); in test [4] it was 8.33 µM (active); in test [5], 20.9 µM (active); in [6], 7.43 µM (active); in test [7], 13.2 µM (active); in test [8] it was 2.09 µM (active).
For `CC(=O)SCC(Cc1ccccc1)C(=O)NCC(=O)OCc1ccccc1` (stereo not given), the Potency entry in [1] and in test [2] was “inactive” throughout. Besides, the Potency was 18.7 µM (active) in test [3]; 1.05 µM (active) in [4]; 14.8 µM (active) in test [5]; 3.72 µM (active) in test [6]; 2.35 µM (active) in test [7]; 8.33 µM (active) in test [8].
As to `c1cncc(CN2CCC(n3ncc4c(N5CCOCC5)nc(-c5ccc6[nH]ccc6c5)nc43)CC2)c1`, the Potency entry in test [1], in test [2], in [9], in test [10] and in test [12] was “inactive” each time. Moreover, in test [11], the result was inactive. Also, the Potency in test [4] was 0.743 µM (active); in test [5], 5.9 µM (active); in test [7], 3.32 µM (active).
As to `CN(C)CC(=O)N1CCC(c2ccc(NC(=O)c3ncc(C#N)[nH]3)c(C3=CCCCC3)c2)CC1`, the Potency result in test [1], in test [2], in [9], in [10], in [12] and in test [7] was “inactive” in each case. In addition, in test [11], the outcome was inactive. For the same compound, the Potency in test [4] is 18.7 µM (active); in [5], 18.7 µM (active); in test [6], 7.43 µM (active); in [8], 3.32 µM (active).
On to `O=C(Nc1ccc(Oc2ccnc3[nH]ccc23)c(F)c1)c1cccn(-c2ccc(F)cc2)c1=O`, for which the Potency entry in [1], in [2], in test [9], in test [10], in [12] and in [6] was “inactive” throughout. Further, the Potency result in test [7] was “inactive”. Further, the result in [11] was inactive.
`CC(=O)O[C@H]1C[C@@H]2CC[C@H]3[C@H]4C[C@H]([N+]5(C)CCCCC5)[C@@H](OC(C)=O)[C@@]4(C)CC[C@@H]3[C@@]2(C)C[C@H]1[N+]1(C)CCCCC1`: the Potency entry in test [1], in test [2], in [3], in test [4], in [5] and in test [7] was “inactive” in each case. In addition, in test [8], the Potency entry is “inactive”.
As to `CCC[C@@H](C=O)NC(=O)[C@H](CC(C)C)NC(=O)[C@H](CC(C)C)NC(=O)OCc1ccccc1` (Cbz-Leu-Leu-[Nva]-aldehyde), the Potency result in test [1] and in test [2] was “inactive” throughout. Also, the Potency in [3] is 0.833 µM (active); in [4], 0.332 µM (active); in test [5] it was 1.48 µM (active); in test [6], 0.296 µM (active); in [8] it was 0.332 µM (active).
On to `O=C(CN1C(=O)C2(CCCC2)NC[C@H]1c1cc(F)cc(F)c1)Nc1ccc2c(c1)C[C@@]1(C2)C(=O)Nc2ncccc21`, for which the Potency entry in [1], in test [2], in test [3], in test [4], in [5] and in test [6] was “inactive” each time. For the same compound, the Potency result in test [7] and in [8] was “inactive” in each case.
For `CCCCOc1ccc(C(=O)Nc2ccc(F)cc2F)cc1`, the Potency entry in [1], in [2], in test [9], in test [10], in [12] and in test [4] was “inactive” in each case. For the same compound, the Potency entry in [7] and in test [8] was “inactive” in each case. Further, the compound was classed as inactive in test [11].
Consider `CCc1nc(-c2cccc(C)c2)c(-c2ccnc(NC(=O)c3ccccc3)c2)s1`, for which the Potency entry in test [1], in test [2], in test [9], in test [10] and in test [12] was “inactive” in each case. In addition, in test [11], the result was inactive. Besides, the Potency is 18.7 µM (active) in test [3]; 16.6 µM (active) in [5]; 18.7 µM (active) in test [6]; 11.8 µM (active) in test [7]; 20.9 µM (active) in test [8].
For the compound `C=CC(=O)Nc1ccc2ncnc(Nc3ccc(OCc4cccc(F)c4)c(Cl)c3)c2c1`, the Potency entry in test [1], in test [2], in test [9], in test [10] and in [12] was “inactive” each time. Besides, the Potency in [3] was 6.62 µM (active); in test [4] it was 0.187 µM (active); in [5] it was 5.26 µM (active); in [6] it was 0.0209 µM (active); in [7], 0.296 µM (active); in test [8], 0.0418 µM (active).
Regarding `O=C1CSC(=O)N1C(CCc1ccncc1)COc1ccc(-c2cccc([N+](=O)[O-])c2)cc1` (stereo not given), the Potency result in test [1], in test [2], in test [6] and in [8] was “inactive” throughout. The Potency in test [3] is 18.7 µM (active); in [4], 4.18 µM (active); in test [5], 0.935 µM (active); in test [7], 3.32 µM (active).
As to `COc1cc(CCc2cc(NC(=O)c3ccc(N4C[C@@H](C)N[C@@H](C)C4)cc3)n[nH]2)cc(OC)c1`, the Potency result in [1], in test [2], in test [9], in [10] and in test [12] was “inactive” throughout. Moreover, the Potency was 18.7 µM (active) in [3]; 14.8 µM (active) in test [4]; 18.7 µM (active) in test [6]; 18.7 µM (active) in test [7]; 16.6 µM (active) in test [8].
As for `CN(CC(=O)N(Cc1ccc(C2CCCCC2)cc1)c1ccc(C(=O)O)c(O)c1)S(=O)(=O)c1c(F)c(F)c(F)c(F)c1F`, the Potency result in test [1] is “inactive”. The Potency in test [2] is 11.4 µM (active); in [3] it was 20.9 µM (active); in test [4] it was 5.9 µM (active); in [5], 18.7 µM (active); in test [6] it was 5.26 µM (active); in [7], 23.5 µM (active). Besides, the Potency in test [8] was 11.8 µM (active).
For the compound `FC(F)(F)c1ccc(Nc2nc3ccc(Oc4ccnc(-c5ncc(C(F)(F)F)[nH]5)c4)cc3[nH]2)cc1`, the Potency result in [1], in [2], in test [9], in test [10] and in test [12] was “inactive” throughout. Moreover, in test [11], the call was inactive. Further, the Potency in test [3] is 18.7 µM (active); in test [4], 23.5 µM (active); in test [6] it was 16.6 µM (active); in [7] it was 20.9 µM (active); in test [8] it was 14.8 µM (active).
`NC(=O)Nc1sc(-c2ccc(F)cc2)cc1C(N)=O`: the Potency entry in test [1] and in [2] was “inactive” each time. Also, the Potency in [3] was 2.35 µM (active); in [4], 0.187 µM (active); in [5], 1.87 µM (active); in test [6], 0.132 µM (active); in test [7] it was 2.96 µM (active); in test [8], 0.296 µM (active).
